Results: PubChem BioAssay (NCATS)
“And” between values parts separate entries of the source, which are not always exact repeats. Equal entries are not always repeated. The source made the active and inactive calls. Calls come from the whole dose curve.

Test: qHTS drug screen for cell cycle checkpoint inhibitors in PARPi-resistant BRCA-mutant ovarian cancer cell lines. (AID 1963452)
Conditions: PEO1/OlaR viability, CellTiter-Glo luminescence, 96 h; for Z-AUC: stronger effect = lower value
Excerpt: Women's Malignancies Branch, Center for Cancer Research (CCR),
National Cancer Institute (NCI), National Institutes of Health (NIH), Bethesda, MD
Poly (ADP-ribose) polymerase inhibitors (PARPis) have changed the treatment paradigm in breast cancer gene (BRCA) - mutant high-grade serous ovarian carcinoma (HGSC). However, most patients eventually develop resistance to PARPis, highlighting an unmet need for improved therapeutic strategies. Using high-throughput drug screens, we identified ataxia telangiectasia and rad3-related protein/checkpoint kinase 1 (CHK1) pathway inhibitors as cytotoxic and further validated the activity of the CHK1 inhibitor (CHK1i) prexasertib in PARPi-sensitive and -resistant BRCA-mutant HGSC cells and xenograft mouse models. CHK1i monotherapy induced DNA damage, apoptosis, and tumor size reduction. We then conducted a phase 2 study (NCT02203513) of prexasertib in patients with BRCA-mutant HGSC. The treatment was well tolerated but yielded an objective response rate of 6% (1 of 17; one partial response) in patients with previous PARPi treatment. […] BRCA reversion mutation in previously PARPi-treated BRCA-mutant patients was not associated with resistance to CHK1i.
Among others, 1082 oncology drugs, both approved and investigational, were prioritized based on their status in clinical trial development. […] Drugs with average Z-AUC values less than -1.0 in all three cell lines were classified as "hits" resulting in 151 oncology drug hits. The screen also confirmed cross-resistance between olaparib and other PARPis (rucaparib, niraparib, and talazoparib) in PARPi-resistant PEO1/OlaR and PEO4.
[1] G. L. Lin, K. M. Wilson, M. Ceribelli, B. Z. Stanton, P. J. Woo, S. Kreimer, E. Y. Qin, X. Zhang, J. Lennon, S. Nagaraja, P. J. Morris, M. Quezada, S. M. Gillespie, D. Y. Duveau, A. M. Michalowski, P. Shinn, R. Guha, M. Ferrer, C. Klumpp-Thomas, S. Michael, C. McKnight, P. Minhas, Z. Itkin, E. H. Raabe, L. Chen, R. Ghanem, A. C. Geraghty, L. Ni, K. I. Andreasson, N. A. Vitanza, K. E.Warren, C. J. Thomas, M. Monje, Therapeutic strategies for diffuse midline glioma from high-throughput combination drug screening. Sci. Transl. Med. 11, (2019).
[2] T. M. Yamamoto, A. McMellen, Z. L. Watson, J. Aguilera, R. Ferguson, E. Nurmemmedov, T. Thakar, G. L. Moldovan, H. Kim, D. M. Cittelly, A. M. Joglar, E. P. Brennecke, H. Wilson, K. Behbakht, M. J. Sikora, B. G. Bitler, Activation of Wnt signaling promotes olaparib resistant ovarian cancer. Mol. Carcinog. 58, 1770 - 1782 (2019).
PROTOCOL TABLE (as described by Inglese J, Shamu CE and Guy RK. 2007)
SEQUENCE No. (e.g., 1, 2, 3, etc.); […] (e.g., Cells, Incubation, Reagent, etc.); VALUE; DESCRIPTION.
1; Compounds; 20nL; 1536-well white tissue culture-treated plates.
2; Cells; 5 uL; PEO1, PEO4, and PEO1/OlaR cells at 600 cells per well.
3; Incubation; 96 hr; 37C, 95% humidity, 5% CO2.
4; Reagent; 3 uL; CellTiter-Glo (Promega).
5; Incubation; 15 min; room temperature.
6; Detection; Luminescence, PHERAstar (BMG Labtech) plate reader.
NOTES (numbers refer to Sequence numbers above)
1. MIPE 5.0 compounds were acoustically dispensed by Echo Acoustic Liquid Handler (Beckman Coulter Life Sciences). Each compound was plated at an 11-point concentration range with 1:3 dilution. Bortezomib, a proteasome inhibitor (final concentration, 20 uM), was used as a positive.
2. PEO1, PEO4, and PEO1/OlaR were trypsinized and dispensed in 5 uLof growth medium using a Multidrop Combi dispenser at a density of 600 cells per well to allow compounds to be present during the exponential growth phase.
3. Plates were incubated for 96 hours at standard incubator conditions and covered by a stainless steel gasketed lid to prevent evaporation.
4. Three microliters of CellTiter-Glo (Promega) were added to each well.
5. Plates were incubated at room temperature for 15 min with a stainless-steel lid in place.
6. Luminescence readings were taken using PHERAstar (BMG Labtech). […]

[1] = measured here: PEO1 parental Z-AUC
Potency is the fitted concentration of half-maximal effect.

Structure (SMILES) | Potency | Z-AUC [1] | Z-AUC (measured here: PEO4 Z-AUC) | Z-AUC
CC[C@@]1(O)C(=O)OCc2c1cc1n(c2=O)Cc2cc3cc(O)ccc3nc2-1 | 38.9 nM (active) | -3.38 | -2.58 | –
CC[C@@H]1C(=O)N(C)c2cnc(Nc3ccc(C(=O)NC4CCN(C)CC4)cc3OC)nc2N1C1CCCC1 | 43.6 nM (active) | -2.65 | -2.67 | –
c1ccc2c(CCNc3ccc(Nc4ccncc4)cc3)c[nH]c2c1 | 1230 nM (active) | -1.4 | -1.17 | –
Cc1ccc(C(=O)Nc2cccc(C(F)(F)F)c2)cc1-c1ccc2nc(NCCN3CCOCC3)ncc2c1 | – | -0.409 | -0.0261 | 0.224 (inactive)
COC(=O)C1=C(C)NC(C)=C(C(=O)OCCN2CCN(C(c3ccccc3)c3ccccc3)CC2)C1c1cccc([N+](=O)[O-])c1 (configuration not stated) | – | -0.345 | 0.196 | -0.27 (inactive)
Nc1nccc(Oc2ccc(NC(=O)c3c[nH]cc(-c4ccc(F)cc4)c3=O)cc2F)c1Cl | – | -0.587 | -1.14 | -0.747 (inactive)
CNC(=O)CN1CCC(Oc2cc3c(Nc4cccc(Cl)c4F)ncnc3cc2OC)CC1 | – | 0.682 | 0.199 | 0.332 (inactive)
Cc1c(NC(=O)OC[C@@H]2COCCN2)cn2ncnc(Nc3ccc4c(cnn4Cc4cccc(F)c4)c3)c12 | – | -0.48 and 1.05 | -1.04 and 1.11 | -1.36 (inactive) and 1.21 (inactive)
COc1cc2c(cc1-c1c(C)noc1C)ncc1[nH]c(=O)n([C@H](C)c3ccccn3)c12 | – | -1.04 | -1.54 | -1.31 (inactive)
C=CC(=O)Nc1cc2c(Nc3ccc(F)c(Cl)c3)ncnc2cc1OCCCN1CCOCC1 | – | -0.823 | -1.15 | -0.343 (inactive)
CS(=O)(=O)c1ccc(-c2cnc(N)c(C(=O)Nc3ccccc3)n2)cc1 | – | -0.901 | -1.14 | -0.54 (inactive)
OCCCNc1cc(-c2ccnc(Nc3cccc(Cl)c3)n2)ccn1 | – | -2.3 | -2.17 | -1.99 (inactive)
Cc1cc(Nc2cc(N3CCN(C)CC3)nc(Sc3ccc(NC(=O)C4CC4)cc3)n2)n[nH]1 | – | -0.131 | -0.437 | 0.654 (inactive)
O=C(O)Cn1nnc(-c2cc(N3CCC(Oc4cc(F)ccc4Br)CC3)no2)n1 | – | -0.799 | -1.41 | -0.81 (inactive)
